# In the library only some 2.6% were active in any assay of this set; here they are far more common.
# TLR4-MyD88 BLA: inhibitors of TLR4-MyD88 association in cells, primary screen, cell-based, HeLa CL3-4, BLA complementation, FRET ratio. Toll-like receptor 4 (Homo sapiens) + Myeloid differentiation primary response protein …. HeLa CL3-4 TLR4/MyD88 BLA complementation. inhibition, % at 8.4 µM. actives 0.18% (n = 200,000); in the data active = inhibition above about 25%
# Granule exo inh: LAMP-1 surface exposure blockers, TALL-104 cells – cell-based, flow cytometry, MLPCN library, primary screen | TALL-104 LAMP-1 surface exposure; cells stimulated with thapsigargin and PMA | inhibition, % at 10 µM | actives 0.66% (n = 360,000);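 active = inhibition above about 55%, limit read from the data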
# NOD2 RIPK2 PPI: NOD2-RIPK2 binding disruptors in cells, primary screen, fluorescence, CHO cells, BLA complementation. Receptor-interacting serine/threonine-protein kinase 2 (Homo sapiens), O43353. CCF4 ratio. inhibition, % at 4.98 µM. actives 0.38% (n = 360,000). AID 624267, 2012; in the data active = inhibition above about 21%
# TLR9-MyD88 block: inhibitors of TLR9-MyD88 association in cells, primary screen, cell-based, CHO, BLA complementation, fluorescence | Toll-like receptor 9 (Homo sapiens) + Myeloid differentiation primary response protein … | CCF4 FRET ratio | inhibition, % at 4.98 µM | actives 0.21% (n = 340,000);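 active = inhibition above the mean over all tested compounds plus 3 SD, cut at about 21% in these data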
# Target sequence (Q99836 whole entry, looked up): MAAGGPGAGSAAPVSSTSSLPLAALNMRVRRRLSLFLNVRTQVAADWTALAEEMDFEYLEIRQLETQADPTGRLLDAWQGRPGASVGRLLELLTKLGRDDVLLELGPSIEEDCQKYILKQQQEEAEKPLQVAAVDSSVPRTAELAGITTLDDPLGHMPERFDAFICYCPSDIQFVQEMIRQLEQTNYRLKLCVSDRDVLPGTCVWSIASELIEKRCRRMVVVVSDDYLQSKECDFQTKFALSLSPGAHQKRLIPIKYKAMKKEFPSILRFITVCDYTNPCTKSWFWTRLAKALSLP
# Target sequence (Q9NR96 whole entry, looked up): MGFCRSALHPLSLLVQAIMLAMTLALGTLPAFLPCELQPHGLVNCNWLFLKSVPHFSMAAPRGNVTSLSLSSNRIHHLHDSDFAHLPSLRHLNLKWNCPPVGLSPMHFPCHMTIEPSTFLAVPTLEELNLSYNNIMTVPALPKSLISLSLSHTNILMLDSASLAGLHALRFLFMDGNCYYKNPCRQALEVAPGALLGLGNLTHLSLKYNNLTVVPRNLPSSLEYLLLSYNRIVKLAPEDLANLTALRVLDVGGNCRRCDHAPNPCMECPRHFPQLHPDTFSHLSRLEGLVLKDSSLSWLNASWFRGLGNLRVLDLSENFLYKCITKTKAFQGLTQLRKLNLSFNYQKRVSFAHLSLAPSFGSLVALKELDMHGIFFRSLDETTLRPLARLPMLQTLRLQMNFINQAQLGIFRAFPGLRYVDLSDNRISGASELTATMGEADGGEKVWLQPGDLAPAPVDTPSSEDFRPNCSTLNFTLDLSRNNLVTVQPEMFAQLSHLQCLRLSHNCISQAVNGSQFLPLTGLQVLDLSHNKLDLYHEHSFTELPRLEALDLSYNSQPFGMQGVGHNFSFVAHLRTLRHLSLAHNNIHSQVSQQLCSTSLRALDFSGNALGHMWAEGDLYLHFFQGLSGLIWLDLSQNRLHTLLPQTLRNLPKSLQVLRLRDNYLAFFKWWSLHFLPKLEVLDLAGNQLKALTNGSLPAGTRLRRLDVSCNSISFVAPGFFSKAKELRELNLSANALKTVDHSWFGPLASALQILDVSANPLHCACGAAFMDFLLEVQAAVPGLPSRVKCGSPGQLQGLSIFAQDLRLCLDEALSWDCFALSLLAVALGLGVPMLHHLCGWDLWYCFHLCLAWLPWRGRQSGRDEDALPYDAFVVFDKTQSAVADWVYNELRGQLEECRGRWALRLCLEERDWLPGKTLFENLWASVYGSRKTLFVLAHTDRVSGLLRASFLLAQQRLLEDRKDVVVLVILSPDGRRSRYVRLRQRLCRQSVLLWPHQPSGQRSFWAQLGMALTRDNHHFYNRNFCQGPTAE
# ABHD5 PLIN5 PPI: ABHD5-PLIN5 interaction inhibitors, primary screen, cell lysate, split luciferase complementation, luminescence | Split G. princeps luciferase complementation, 4 h | inhibition, % at 4 µM | actives 0.78% (n = 360,000);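 active = inhibition above the mean inhibition across every tested compound plus 3 SD, cut at about 22% in these data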
# PRMT1 FP inh: PRMT1 methyltransferase inhibitors, primary screen, biochemical, fluorescence polarization; recombinant PRMT1, activity-based probe fluorescence polarization; inhibition, % at 2.79 µM; actives 1.3% (n = 370,000); AID 652257, 2013;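 active = inhibition above about 21% made by adding two undisclosed values, limit read from the data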
# ABHD5-PLIN5 conf: ABHD5-PLIN5 interaction inhibitors, confirmation, biochemical, luminescence; inhibition, % at 4 µM; actives 67% (n = 2,200); shares compounds with ABHD5 PLIN5 PPI; in the data active = inhibition above about 23%
# HNF4 counter: HNF4 dimerization inhibitors, counter-screen for ABHD5-PLIN5 interaction inhibitor project, biochemical, split-luciferase complementation, luminescence. shares compounds with ABHD5 PLIN5 PPI. inhibition, % at 4 µM. actives 77% (n = 2,200). AID 651674, 2012;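 active = mean inhibition across replicate wells exceeding the computed hit threshold, cut at about 13% in these data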;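 also: light from luciferase halves that rejoin when HNF4 fusion proteins dimerize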
# A number is an active result; – = inactive; · = not tested or not shown.
SMILES,TLR4-MyD88 BLA,Granule exo inh,NOD2 RIPK2 PPI,TLR9-MyD88 block,ABHD5 PLIN5 PPI,PRMT1 FP inh,ABHD5-PLIN5 conf,HNF4 counter
CCCCCN(C(=O)Cc1c(C)n(CCCCC)c2ccccc12)c1ccc(Oc2cccnc2)c(C)c1,·,·,·,·,·,–,·,·
Nc1nc(-c2ccccc2)c(N=Nc2ccccc2Cl)s1,–,–,–,–,23.7,–,26.2,16.6
O=C1C=C(N2CCN(C3=CC(=O)CCC3)CC2)CCC1,–,–,–,–,48,–,–,20
COC(=O)[C@]12C[C@H](CC(=O)NCC34CC5CC(CC(C5)C3)C4)C(=O)N(Cc3cccc4ccccc34)C1=C[C@H](C(C)(C)C)O[C@@H]2C,·,·,·,·,·,–,·,·
COc1ccc2[nH]c(=O)c(C(c3nnnn3C(C)(C)C)N(Cc3ccco3)CC3CCCO3)cc2c1 (configuration not stated),–,–,–,–,24.4,–,28.3,71.9
c1ccc(Oc2ccccn2)cc1,·,–,–,–,–,–,·,·
Cc1cc2c(sc3ccccc32)c(C)n1,·,–,–,–,–,–,·,·
COC(=O)C1CCN(c2cc(=O)n(-c3ccc(OC)cc3)c(=O)[nH]2)CC1,–,–,–,–,24,–,–,–
O=C(Cc1cc(=O)[nH][nH]1)N/N=C/c1ccccc1C(F)(F)F,·,·,·,·,·,–,·,·
CN(C)/N=C/C=C1\CCC/C(=C\c2ccc(F)c(F)c2)C1=O,–,90.2,–,·,52.6,–,70.7,73.0
Cn1c(=O)[nH]c(=O)c2c1nc(SCC(O)CO)n2Cc1ccccc1Cl (configuration not stated),–,–,–,–,39,–,–,–
C=CCN1C(=O)[C@@H](CC(=O)NCc2ccc(OC)c(OC)c2)[C@]2(C(=O)OC)CCCCC=C12,·,·,·,·,·,–,·,·
O=C(NC1CCCCC1)Oc1cc2oc(=O)sc2cc1Br,·,–,–,–,42.5,82.4,–,41.9
O=C1S/C(=C/c2ccc(N3CCOCC3)o2)C(=O)N1Cc1c(F)cccc1Cl,–,105.6,–,–,25.0,–,23.1,35.8
Nc1c(C(=O)N/N=C/c2ccc(Cl)cc2)cnn1-c1ccccc1,·,–,–,–,–,–,·,·
COC(=O)c1c(NC(=S)NN2CCN(C)CC2)sc2c1CCC(C)C2 (configuration not stated),–,64,–,–,25,–,–,–
CCOc1ccc(NC(=O)Cn2sc3nc(C)cc(C)c3c2=O)cc1,·,–,26.9,–,64.3,·,45.1,105.3
COC(=O)C1=C(C)N(Cc2cccc(C(F)(F)F)c2)C(=NCc2cc(OC)c(OC)c(OC)c2)NC1c1cccc(Cl)c1 (configuration not stated),·,·,·,·,·,–,·,·
COc1ccnc(CS(=O)c2nc3cc(C(O)(F)F)ccc3[nH]2)c1OC (configuration not stated),·,–,–,–,–,–,·,·
O=C(O)CC(O)(CC(=O)O)C(=O)O,·,–,–,–,23.1,–,80.4,22.6
COC(=O)c1cc2c(c3c4cc(OC)ccc4n(S(=O)(=O)c4ccccc4)c13)C(=O)N(C)C2,·,·,·,·,·,–,·,·
COc1cc(-n2c(C)cc(O)cc2=O)ccc1Cl,·,·,·,·,·,–,·,·
Cc1cc(C)n(CCc2nc(-c3cccs3)cs2)n1,–,–,–,–,–,–,·,·
Cc1cc(N2CCN(C(=O)OC(C)(C)C)C[C@@H]2C)ccc1N1C[C@@H](C)O[C@@H](C)C1,·,·,·,·,·,–,·,·
